TSHR antag: Antagonists of the Thyroid Stimulating Hormone Receptor: HTS campaign; activity change, negative = inhibition, % at 11.5 µM; Thyrotropin receptor (Homo sapiens), P16473; AID 504810, 2011; hit rate 0.2% among 330,000; TSHR-expressing cells, TSH-stimulated cAMP HTRF, 2 h; hits give low values;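 active = activity change below a set negative limit, meaning inhibition stronger than a set level, cut at about -70% in these data; inconclusive = activity change between two set negative limits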; also: % is scaled to controls: 0 for no effect and ±100 for the full control effect
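TSHR-expressing cells, 200/well, pre-treated with compound, then stimulated with EC80 TSH (4nM final) for 2 hours at 37 deg C. cAMP measured by competitive HTRF: anti-cAMP cryptate antibody in lysis buffer plus cAMP-d2, read after 30 minutes at room temperature.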
TSG101-PTAP inh: qHTS Assay for Iinhibitors of HIV-1 Budding by Blocking the Interaction of PTAP/TSG101 | Tumor susceptibility gene 101 protein (Homo sapiens), Q99816 | Fluorescence polarization, FITC-PTAP peptide / Tsg101 binding | Potency, µM (top dose mostly 115 µM), without a hit: at the highest dose activity change, negative = inhibition, hits mostly inhibitors | 340,000 tested, under 10 active | AID 493005, 2010; active = well fitted inhibition curve with a large enough effect in the main read-out, with a control signal flat, not every such curve was filed as active; inconclusive = small, poorly fitted or top-dose-only effect, or effect the other way, or a change in a side signal; inactive = no such curve, though single readings can be large or run the other way; also: potency is read from the fitted curve at half-maximal effect; % of control where 0% means no effect
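Tsg101 binding domain (10 uM final) was mixed with compound and a FITC-labeled PTAP peptide (50 nM final) in HEPES pH 7.5 buffer with NaCl, Tween 20, EDTA and TCEP; fluorescence polarization was read after 20 min at r.t.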
Apoferritin bind: qHTS Assay for Identification of Novel General Anesthetics; apoferritin/1-aminoanthracene competitive binding, fluorescence; Potency, µM (series often up to 77.5 µM), without a hit: at the highest dose activity change, negative = displacement, usual class: inhibitors; hit rate 0.074% among 350,000; AID 485281, 2010; Ferritin light chain (Equus caballus), P02791; also: potency is read from the fitted curve at half-maximal effect; % is scaled to controls: 0 for no effect and ±100 for the full control effect; nearly all actives have a fitted effect of over 20% in size
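Concentration-response curves derived by four-parameter Hill fitting of normalized fluorescence, where compounds displaced 1-AMA from 10 uM horse apoferritin following a brief 10 min room-temperature incubation; propofol titration acted as positive control.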
BRCA1 expr up: qHTS Assay to Identify Small Molecule Activators of BRCA1 Expression; MCF7-BRCA1-FFLuc reporter, luminescence, 48 h; response scale: scaled: vehicle 0%, 10 µM genistein 100%; Potency, µM (series often up to 46.1 µM), for the others: at the top dose activation, actives largely listed as activators; hit rate 1.1% among 380,000; AID 624202, 2012; also: potency is read from the fitted curve at half-maximal effect; nearly all actives have a fitted effect of over 80% in size
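MCF7 cells carrying a BRCA1-firefly luciferase reporter (2000 cells/well, phenol-red free MEM) were attached for 2 h at 37 °C, then given compounds for 48 h. Luminescence was read 15 min after luciferase reagent; activity normalized to genistein (10 microM) and DMSO.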
ASM inhibitor: Inhibitors of Secretory Acid Sphingomyelinase (S-ASM): qHTS. Sphingomyelin phosphodiesterase (Homo sapiens), P17405. hit rate 0.006% among 340,000. placental ASM, HMU-PC fluorogenic substrate, 60 min. Potency, µM (titrated, usually from 57.5 µM), for the others: at the top dose activity change, negative = inhibition, hits mostly inhibitors; also: potency is read from the fitted curve at half-maximal effect
Target sequence (P17405 47-631 limits assumed): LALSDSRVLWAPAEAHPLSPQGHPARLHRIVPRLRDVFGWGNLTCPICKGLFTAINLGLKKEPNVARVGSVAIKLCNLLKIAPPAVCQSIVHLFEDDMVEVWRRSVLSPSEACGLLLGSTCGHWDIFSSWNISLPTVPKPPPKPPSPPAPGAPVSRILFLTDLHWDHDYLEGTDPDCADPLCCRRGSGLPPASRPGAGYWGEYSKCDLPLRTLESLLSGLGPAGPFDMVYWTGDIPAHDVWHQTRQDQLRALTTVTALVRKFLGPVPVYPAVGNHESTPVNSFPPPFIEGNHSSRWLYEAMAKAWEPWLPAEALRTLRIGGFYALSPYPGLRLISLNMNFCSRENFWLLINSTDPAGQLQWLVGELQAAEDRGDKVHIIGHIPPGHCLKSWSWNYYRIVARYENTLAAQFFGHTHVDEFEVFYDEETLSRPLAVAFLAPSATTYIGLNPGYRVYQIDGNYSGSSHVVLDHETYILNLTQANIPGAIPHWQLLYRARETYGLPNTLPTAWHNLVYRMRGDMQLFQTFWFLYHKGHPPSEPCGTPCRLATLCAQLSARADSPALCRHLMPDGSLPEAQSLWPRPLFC
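Human placenta-derived ASM enzyme was preincubated with compound for 10 minutes at room temperature, then given fluorogenic substrate HMU-PC0 (9 uM final) for 60 minutes at 37 °C; a pH 10 stop preceded fluorescence reading at Ex 386/Em 447 nm.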
An asterisk follows results filed as active; ? = inconclusive; . = no result given; [ ] = another dose, or the depositor's remark. In the library only some 1.2% were active in any assay of this set; here they are far more common. Unless noted, calls follow the shape of the dose curve; as a rule, active = well fitted curve in the direction sought with a large enough effect; inconclusive = small, poorly fitted or top-dose-only effect, or another doubt; inactive = no such curve, though single readings can be large; an effect the other way counts as inactive or inconclusive.

SMILES	TSHR antag	TSG101-PTAP inh	Apoferritin bind	BRCA1 expr up	ASM inhibitor
COC(=O)c1ccc(CN2C(=O)NC(Cc3c[nH]c4ccccc34)C2=O)cc1 (stereo not given)	-98*	0%	-8%	?	4%
Cc1ccc(Nc2nc(CSc3nnnn3-c3ccccc3)cs2)cc1	.	2%	-19%	-32%	-6%
CC1CCCCN1C(=O)CSc1nnc(-c2cccc(Cl)c2)o1 (stereo not given)	.	.	-7%	.	.
Cc1nc(C)c(-c2ccc(SCC(=O)Nc3ccccc3F)nn2)s1	.	.	22µM*	.	.
CC(C)c1cccc2c([Si](C)(C)C)c3c(nc12)-c1cccc(=O)n1C3	.	.	-13%	.	.
Cc1ccc(-c2nc3c4ccccc4ccn3c2Cc2ccccc2)cc1	.	.	.	-35%	.
COc1ccc(C(=O)NCCn2ccc3ccccc32)c(OC)c1	2	-8%	?	7.9µM*	-5%
CC1(C)OC(=O)C2(Cc3cc([N+](=O)[O-])ccc3N3CCCCC32)C(=O)O1 (stereo not given)	.	.	.	17%	.
CC(C)=CCC/C(C)=C/CO/N=C1/C[C@@H](O)[C@@H](O)[C@@H]2[C@@H]3C(=O)N(Cc4ccc5c(c4)OCO5)C(=O)[C@H]3CC[C@H]12	.	.	-4%[15.3 µM]	.	.
O=C(CSc1nnc2ccccn12)N1CCc2ccccc2C1	17	-5%	-5%	?	2%
NOCc1ccccc1	.	.	-7%	.	.
COc1cccc(-c2cc(C(=O)NCc3ccco3)no2)c1	-1	-3%	-16%	7.9µM*	2%
CC#CCCCC(=O)Nc1ccc(C(=O)O)cc1	3	1%	-11%	0%	0%
CCCn1cnc2cc(NCc3cccc(OC)c3)ccc21	7	1%	-24%	5µM*	7%
O=S(=O)(c1ccc2c(c1)OCCO2)N1CCN(c2nc(-c3ccccc3)nc3ccccc23)CC1	.	.	.	0%	.
CCn1cnc2cc(NCc3ccc(C)cc3)ccc21	1	-8%	-16%	3.5µM*	4%
Cc1ccc(C(=O)Nc2ccc(C(F)(F)F)n(C)c2=O)cc1	12	-1%	-1%	15%	3%
Cc1oc2cc3c(C(=O)N4CCCCC4)c(C)oc3cc2c1C(=O)N1CCCCC1	-1	-4%	-15%	3.2µM*	0%
Cc1ccc(Nc2nc(N)nc(CSc3nccn3C)n2)c(C)c1	-9	-5%	-3%	7.1µM*	5%
CCCN1C(=O)c2ccccc2NC1c1ccc(OC)c(COc2ccc([N+](=O)[O-])c(C)c2)c1 (stereo not given)	.	.	.	0%	.
CC(=O)NS(=O)(=O)c1ccc(N=NN2CCCCC2)cc1	5	0%	-9%	20%	5%
O=C(N/N=C/c1ccc2ccccc2c1)c1ccc(COc2ccc3c(c2)CCC3)o1	-1	3%	-12%	2µM*	3%
COc1cc2nc(Cl)nc(NC(C)C)c2cc1OC	.	.	.	-9%	.
S=C(NCCCc1cnc[nH]1)NCCCN(Cc1ccc(Cl)cc1)c1ncc(Br)cn1	.	.	.	0%	.
c1ccc(-c2cn(CC3CCCCC3)nn2)cc1	-6	-8%	-18%	5.6µM*	2%
SMILES	TSHR antag	TSG101-PTAP inh	Apoferritin bind	BRCA1 expr up	ASM inhibitor
Cc1cccc(OCC(=O)N2CCC(c3ccccc3)C2)c1 (stereo not given)	-4	-6%	-17%	7.9µM*	4%
COc1cc(C)ccc1OCc1cc(C(=O)N2CCCCCC2)no1	22	-7%	?	74%	2%
Cc1ccc(NC(=O)c2oc3ccccc3c2NC(=O)C2CCCCC2)cc1	.	.	?	-86%	.
CC(=O)Oc1ccc2nc(/C=C/c3ccccc3)oc(=O)c2c1	-78*	-1%	-6%	-5%	29%
CCSc1nn2c(=O)c3ccccc3nc2s1	0	-8%	-6%	2.5µM*	-1%
Cc1ccc2cc3cc(C(=O)NC4CCCCC4)oc3nc2c1	4	-1%	-5%	4µM*	-1%
CCN(CC)c1nc(C)nc2c1cnn2CCc1ccccc1	-3	0%	-12%	8.9µM*	1%
COc1ccc(CC(=O)Nc2nnc(C(C)C)s2)cc1	4	-3%	-15%	15%	-2%
CCOc1ccc(/C=C/C(=O)c2ccccc2)cc1	-8	-6%	-5%	13µM*	27%
Cc1ccc2c(COC(=O)c3n[nH]c4ccccc34)cc(=O)oc2c1	-10	0%	?	3.2µM*	0%
O=c1c2ccccc2nc(-c2ccco2)n1Cc1ccccc1	.	-13%	?	7.9µM*	-1%
COc1cccc(NC(=O)C(=S)NC2CCCCC2)c1	-2	-2%	?	?	-1%
N#Cc1ccccc1OCC(O)CNCCNC(=O)Nc1ccccc1 (stereo not given)	.	.	0%	.	.
O=C(NC(=S)NC1CCCCC1)c1ccc(F)cc1	4	-8%	-24%	11µM*	-2%
Oc1ccc(Br)cc1C1C=C(c2ccc3c(c2)OCO3)NC(c2ccc(F)c(Br)c2)N1 (stereo not given)	.	.	.	-15%	.
O=C(c1ccccc1Br)N1CCCC(c2nc(-c3cccs3)no2)C1 (stereo not given)	-4	-2%	-2%	39%	-5%
CC(=O)c1ccc(NC(=S)NCCc2ccccn2)cc1	3	-2%	-9%	10µM*	2%
Brc1ccc(-c2nc(-c3cccnc3)no2)o1	7	-7%	-14%	4µM*	4%
COc1ccc(CCNc2nc(C)nc3c2oc2ccccc23)cc1OC	?	-5%	-8%	-44%	1%
C=CCn1c(=O)n(C2OC(CO)C(O)C2O)c2nc(N)[nH]c(=O)c21 (stereo not given)	.	.	1%	.	.
O=C1OC(c2ccccc2)=N/C1=C\N1CCCCC1	17	-9%	-9%	7.9µM*	1%
Cc1ccc(CNc2ccc3c(c2)ncn3C(C)C)cc1	-11	-9%	-9%	5µM*	-3%
CC(=O)Nc1cc(NC(C)=O)c(N=Nc2ccccc2)cc1C	-5	0%	-4%	3.5µM*	-12%
Cc1ccc(NC(=O)c2cccc(Cl)c2)nc1	11	-9%	-13%	?	1%
Cc1ccc(NC(=O)CCCc2ccccc2)nc1	-13	2%	-15%	11µM*	7%
COc1ccc(CNC(=O)C(C)OC(=O)c2cccs2)cc1 (stereo not given)	-101*	-2%	-8%	0%	1%
